These molecules were tested against PEG-3 (UniProt Q6IN02) (assay: GAPDH versus PEG-3 reporter suppression – cell-based, luminescence, counter-screen for PEG-3 promoter inhibitor project, SAR follow-up (AID 651551)). Details: HeLa PEG-Prom / GAPDH luciferase reporter, 6 or 24 h, run 1, 6 h; at 99 µM (top of the series).

SMILES	inhibition % (higher = more inhibition) [%]
CCCn1nc(C(=O)Nc2nc(-c3ccccn3)cs2)c2ccccc2c1=O	25.9
Cc1cc(NC(=O)c2ccccc2)n(-c2nc3ccccc3[nH]2)n1	14.9
COc1ccc(-n2nc(C(=O)NCC(=O)Nc3ccc(OC)c(OC)c3)c3ccccc3c2=O)cc1	23.9
O=C(Nc1nccs1)c1nn(-c2ccccc2)c(=O)c2ccccc12	37.4
Cc1cc(NC(=O)c2cccc(C)c2C)n(-c2nc3ccccc3[nH]2)n1	20.4
CCCn1nc(C(=O)Nc2nc(-c3ccncc3)cs2)c2ccccc2c1=O	19.5
Cc1cc(NC(=O)c2ccccc2C(F)(F)F)n(-c2nc3ccccc3[nH]2)n1	92.7
